According to PubChem BioAssay (NCI):
The panel holds about 83,000 compounds, 20% with a hit somewhere; the sample as a whole holds those more often.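 Values shown are percent growth following 48 h exposure of cells in 96-well plates to a single concentration of compound; below 10 was considered active.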 A number with no mark means an inactive call. Calls of active or inactive are those of the source.

What was measured:
Assay in all cases: NCI-60 one-dose screen, 48 h (100 = growth as untreated, 0 = no growth, -100 = all killed)
Conditions in all cases: 10 µM unless noted
DU-145 prostate = system: DU-145 prostate
K-562 leukemia = system: K-562 leukemia
MALME-3M melanoma = system: MALME-3M melanoma
MDA-MB-231 breast = system: MDA-MB-231 breast
RXF 393 renal = system: RXF 393 renal
SF-268 CNS = system: SF-268 CNS
SF-295 CNS = system: SF-295 CNS
SF-539 CNS = system: SF-539 CNS
UACC-257 melanoma = system: UACC-257 melanoma
M14 melanoma = system: M14 melanoma
HCT-15 colon = system: HCT-15 colon
HT29 colon = system: HT29 colon
SNB-75 CNS = system: SNB-75 CNS
SNB-19 CNS = system: SNB-19 CNS
U251 CNS = system: U251 CNS
PC-3 prostate = system: PC-3 prostate
SK-MEL-5 melanoma = system: SK-MEL-5 melanoma
UACC-62 melanoma = system: UACC-62 melanoma
LOX IMVI melanoma = system: LOX IMVI melanoma
SK-MEL-28 melanoma = system: SK-MEL-28 melanoma

Compound | growth (DU-145 prostate) | growth (K-562 leukemia) | growth (MALME-3M melanoma) | growth (MDA-MB-231 breast) | growth (RXF 393 renal) | growth (SF-268 CNS) | growth (SF-295 CNS) | growth (SF-539 CNS) | growth (UACC-257 melanoma) | growth (M14 melanoma) | growth (HCT-15 colon) | growth (HT29 colon) | growth (SNB-75 CNS) | growth (SNB-19 CNS) | growth (U251 CNS) | growth (PC-3 prostate) | growth (SK-MEL-5 melanoma) | growth (UACC-62 melanoma) | growth (LOX IMVI melanoma) | growth (SK-MEL-28 melanoma)
C[C@@]1(CCC#N)[C@H]2CC[C@@H]3[C@H]4[C@H](C(=O)/C=C/c5cccnc5)CC[C@]4(C#N)CC[C@@]3(C)[C@]2(C)CC[C@H]1C(=O)/C=C/c1cccnc1 | 81.5% | 23.2% | 109% | 93.4% | 69.7% | 61.7% | 100% | 83.7% | 67.5% | 74.7% | 31.5% | 24.1% | 72.7% | 86.9% | 64.1% | 65% | 77.3% | 52.4% | 17.5% | 97.3%
Cc1nn(-c2ccccc2)c(Oc2ccc(Cl)cc2)c1/C=N\N=c1/sc2ccccc2n1C | 108% | 81% | 98.2% | 79% | 94.2% | 79.6% | 101% | 107% | 91.9% | 87.4% | 77.4% | 84.8% | 74.4% | 99.1% | 86.9% | 62.3% | 93.3% | 70.8% | 93.3% | 110%
NS(=O)(=O)c1ccc(-n2nc(C(=O)N/N=C\c3ccc(F)cc3)cc2-c2ccc(Cl)cc2)cc1 | 104% | 87.9% | 89.9% | 74% | 89.5% | 88.3% | 97% | 88.1% | 101% | -85.9% (active) | 98.4% | 118% | 57.1% | 85.5% | 93.3% | 81.9% | 93.5% | 81.8% | 90.9% | 98.8%
O=C1CCC2=C3C4CCCCC4C(=O)C4CCCC(OC2C1)C34 (stereo not given) | 0.534% (active) | 5.63% (active) | -33% (active) | 28% | -80.8% (active) | 3.25% (active) | 33.4% | 4.64% (active) | 28.8% | 0.565% (active) | 4.39% (active) | 85.6% | 43.1% | 34.1% | 4.33% (active) | 46.7% | -77.9% (active) | 50.3% | 1.47% (active) | 52%
C=C1C(=O)O[C@H]2[C@H]1CC/C(CNC(=O)/C=C/c1ccc(Cl)cc1Cl)=C\CC[C@@]1(C)O[C@@H]21 | -80.7% (active) | -31.2% (active) | -89.8% (active) | -42.1% (active) | -84.6% (active) | -69.7% (active) | 39.2% | -72.4% (active) | -51.7% (active) | -57.5% (active) | -64% (active) | -58.4% (active) | 21.3% | 37.4% | 8.28% (active) | -26.4% (active) | 3.01% (active) | -65.2% (active) | -97.2% (active) | -68.2% (active)
Cc1ccc(/C=C2\C(=O)N(C)c3ccc(S(=O)(=O)Nc4ccc(C(C)(C)C)cc4)cc32)s1 | 38.9% | 66.7% | 42.5% | 21.2% | 42.1% | 26.7% | 42.6% | 19.4% | 76% | 67% | 68% | 64.9% | -18.3% (active) | 58.3% | 20.5% | 52.9% | 82.3% | 60.7% | 28.2% | 69.1%
O=C(c1ccccc1)c1c(/C=C/c2ccc(Cl)cc2)nc2ccccc2c1/C=C/c1cccs1 | 107% | 83.6% | 99.3% | 94.4% | 104% | 93.5% | 102% | 97.3% | 87.7% | 96.8% | 96.6% | 100% | 84.1% | 89.7% | 93.5% | 91.8% | 100% | 87.4% | 94.2% | 102%
COc1ccc(S(=O)(=O)NCCNc2nccc(-c3c(-c4cccc(F)c4)nc4sccn34)n2)cc1 | 48.3% | 23% | 49.1% | 61.4% | 28.8% | 35.4% | 58.5% | 77.4% | 66.7% | 38.4% | 23.4% | 23.9% | -0.29% (active) | 58.3% | 52.5% | 29.4% | 9.62% (active) | 39% | 32.9% | 60%
COc1ccccc1N1C(=O)/C(=C/C2=Cc3ccccc3OC2)SC1=S | 100% | 75% | 92.9% | 88.1% | 103% | 109% | 91.5% | 103% | 100% | 98.2% | 65.3% | 99.6% | 97.8% | 91.1% | 95.7% | 77.1% | 97.7% | 86% | 105% | 92.8%
NC(=S)N/N=C/Cc1ccccc1 | 110% | 88.4% | 119% | 101% | 103% | 105% | 97.7% | 109% | 59.7% | 104% | 87.4% | 94.7% | 110% | 104% | 98.4% | 91.4% | 107% | 108% | 73% | 109%
Cc1nc2ccccc2c(/C=C/c2ccc(Cl)cc2)c1C(=O)/C=C/c1ccc(F)cc1 | -8.13% (active) | 5.45% (active) | -6.33% (active) | 1.67% (active) | -48.9% (active) | 48.6% | 12.3% | -61.2% (active) | 15% | 5.81% (active) | -15.4% (active) | 5.82% (active) | 51.7% | -26% (active) | -76.8% (active) | 20.4% | 8.11% (active) | 0.679% (active) | -90.3% (active) | -27.7% (active)
COC1=CC(=O)C[C@@H](C)[C@]12Oc1c(Cl)c(OC)cc(OC)c1C2=O | 105% | 32.9% | 85.2% | 84.1% | 86.8% | 93.5% | 96.8% | 104% | 84.5% | 66.3% | 76.9% | 104% | 67.8% | 95.7% | 92.1% | 87.5% | 84.3% | 73.3% | 80.8% | 85.7%
C=C(C)[C@@H]1CC[C@]2(C)[C@H](CC=C3[C@@H]4CC(C)(C)CC[C@]4(C(N)=O)CC[C@]32C)[C@@]1(C)CCC#N | 42.1% | 15.9% | 10.4% | 38.6% | 2.74% (active) | 45.6% | 38.5% | 35.7% | 17.5% | 44.7% | 14.8% | 39.3% | 29.3% | 47.7% | 30.6% | -0.165% (active) | -2.59% (active) | 15.7% | 36.9% | 45.8%
N#Cc1c(-c2ccccc2)cc(-c2ccc(Nc3nc(Nc4ccc(F)cc4)nc(Nc4ccc(F)cc4)n3)cc2)nc1N | 106% | 88.8% | 80.6% | 73.2% | 53.6% | 96.1% | 65% | 94.5% | 104% | 108% | 100% | 94.1% | 87.1% | 91.7% | 92% | 75.8% | 92% | 98.6% | 95.5% | 90.1%
N#CC1=C(/N=C/c2ccccc2)Oc2c(ccc3ccccc23)C1c1ccccc1 (stereo not given) | 17.6% | 12.2% | 49.2% | 19% | 18% | 30.8% | 3.77% (active) | 1.25% (active) | 53.6% | 4.85% (active) | 16.6% | 4.48% (active) | 10.1% | 24.4% | 16.9% | 8.32% (active) | -3.14% (active) | 15.7% | 23.9% | 41.5%
Cc1cc(NCc2cc(Nc3ccnc4cc(Cl)ccc34)ccc2F)nc(Cl)n1 | 60% | 19.8% | 76.8% | 43.5% | 62.9% | 72.2% | 34.2% | 73.3% | 35.7% | 38.7% | 27% | 28.1% | 71.5% | 58.3% | 44.8% | 34.9% | 3.73% (active) | 45.2% | 34.9% | 72.1%
